HPGD inh – HPGD (human) dehydrogenase inhibition; AID 894; P15428; 4.3% of 150,000 active; purified HPGD, NADH fluorescence kinetic, PGE2 substrate; Potency, µM, without a hit: top-dose activity change, negative = inhibition, actives largely listed as inhibitors; note: potency is the fitted concentration of half-maximal effect
Target sequence (P15428 whole entry, looked up): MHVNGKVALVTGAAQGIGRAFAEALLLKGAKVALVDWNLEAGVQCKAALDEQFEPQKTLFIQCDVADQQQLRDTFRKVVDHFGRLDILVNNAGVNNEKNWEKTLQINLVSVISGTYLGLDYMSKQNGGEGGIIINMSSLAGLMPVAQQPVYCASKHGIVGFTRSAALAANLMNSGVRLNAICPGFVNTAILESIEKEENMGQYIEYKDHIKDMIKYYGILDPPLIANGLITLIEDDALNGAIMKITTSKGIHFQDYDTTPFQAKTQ
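20 nM HPGD preincubated 15 min at room temperature with compound in 50 mM Tris-HCl pH 8, 0.01% Tween 20. Started with 1 mM NAD+ and 30 uM prostaglandin E2; NADH fluorescence (360/450 nm) read 5 times over 30-s intervals, last minus first.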
LMNA splice mod – LMNA splicing modulation; HeLa LMNA splicing GFP/RFP minigene ratio, 48 h; Potency, µM (series often up to 46.1 µM), for the others: at the highest dose ratio change, negative = inhibition, actives largely listed as inhibitors; AID 1487; 0.01% of 200,000 active; active = well fitted inhibition curve with a large enough effect in the signal ratio, with a control signal flat, not every such curve was filed as active; inconclusive = small, poorly fitted or top-dose-only effect, or effect the other way, or a change in a side signal; the % refers to the signal ratio; note: potency is the fitted concentration of half-maximal effect
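S3 HeLa stable clones carrying a lamin A-EGFP splicing minigene plus DsRed2 were seeded at 600 cells/well in Opti-MEM with 2% FBS, pin-dosed and incubated 48 h at 37°C. Acumen cytometry (488 nm) gave the GFP/RFP total-intensity ratio.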
PNC inhibitor – perinucleolar compartment assembly inhibition; PC3M PTB-GFP, PNC prevalence imaging, 16 h; hits give low values; activity change (PNC), negative = inhibition, % at 10 µM; 3.1% of 140,000 active;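 active = readout at or below -70, meaning at least 70% loss of cells showing the perinucleolar compartment, a nuclear body marking cancer cells; inconclusive = readout between -30 and a set limit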;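 note: plate controls were DMSO wells for no effect and camptothecin positive control wells for full effect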
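Compounds are pinned in duplicate onto adhered PC3M cells stably expressing GFP-tagged PTB and incubated 16 h at 37 C. Cells are then fixed, nuclei stained with Hoechst, and PNC-positive cells counted.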
KinaseGlo FLuc – counter-screen: inhibitors of Kinase-Glo firefly luciferase | Q27757 | Kinase-Glo luciferase, ATP luminescence, 8 min | Potency, µM (doses to about 38.3 µM), for the others: at the highest dose activity change, negative = inhibition, usual class: inhibitors | 0.28% of 200,000 active; active = well fitted inhibition curve with a large enough effect; inconclusive = small, poorly fitted or top-dose-only effect; note: potency is the fitted concentration of half-maximal effect; nearly all actives have a fitted effect of over 60% in size
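Compound is pinned into ATP-containing buffer (10 uM ATP, imidazole pH 7.2, 7 mM MgCl2). Kinase-Glo luciferase reagent is then added. Light output is recorded following an 8-min room-temperature incubation.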
ALDH1A1 block – ALDH1A1 (human) enzyme inhibition; P00352; Purified ALDH1A1, NADH fluorescence, propionaldehyde substrate; Potency, µM (top dose mostly 75.3 µM), for inactives: at the top dose activity, negative = inhibition, hits mostly inhibitors; 7.3% of 220,000 active; AID 1030;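 note: potency is the fitted concentration of half-maximal effect; plate controls were no enzyme wells and a reference inhibitor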
Target sequence (P00352 whole entry, looked up): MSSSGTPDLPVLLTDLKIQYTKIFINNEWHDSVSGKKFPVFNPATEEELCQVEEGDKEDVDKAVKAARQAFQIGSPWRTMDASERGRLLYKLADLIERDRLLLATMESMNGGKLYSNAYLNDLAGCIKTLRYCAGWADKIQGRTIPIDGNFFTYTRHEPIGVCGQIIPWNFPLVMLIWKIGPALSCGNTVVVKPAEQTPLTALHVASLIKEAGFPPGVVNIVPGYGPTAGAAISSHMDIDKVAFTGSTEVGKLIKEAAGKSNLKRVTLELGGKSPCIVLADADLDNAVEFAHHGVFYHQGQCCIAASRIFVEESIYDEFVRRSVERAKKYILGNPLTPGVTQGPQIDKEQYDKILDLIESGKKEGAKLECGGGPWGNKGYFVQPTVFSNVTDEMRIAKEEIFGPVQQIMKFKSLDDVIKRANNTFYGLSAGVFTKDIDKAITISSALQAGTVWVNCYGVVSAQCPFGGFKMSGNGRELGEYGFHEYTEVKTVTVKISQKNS
Numbers without * were called inactive; ? = inconclusive; / = no result shown; [ ] = another dose, or the depositor's remark. This is a sample that favours compounds with a hit; in the whole collection about 10% have one here. Unless noted, calls come from the whole dose curve; as a rule, active = well fitted inhibition curve with a large enough effect (not every such curve was filed as active); inconclusive = small, poorly fitted or top-dose-only effect, or another doubt; inactive = no such curve, though single readings can be large or run the other way. Unless noted, % is set by controls: 0 for no effect and ±100 for the full control effect.

SMILES | HPGD inh | LMNA splice mod | PNC inhibitor | KinaseGlo FLuc | ALDH1A1 block
Cc1oc2ncn(CC(C)C)c(=O)c2c1C(=O)Nc1cc(F)ccc1F | / | -5.1%[46 µM] | / | / | /
Cc1ccccc1C(=O)NNC(=S)Nc1cccc(C(F)(F)F)c1 | -23.8% | ? | -111.9* | -1.5% | 17.8µM*
CCCCC(CC)CNCC(CC)CCCC (centres undefined) | -9.6% | / | / | / | 25.1µM*
CCc1ccccc1NC(=O)NCc1ccc2c(c1)CCN2C(=O)c1ccccc1 | / | -11.1%[46 µM] | / | / | /
COc1ccc2ccccc2c1C(=O)/C=C\c1ccoc1 | ? | ? | -10.9 | -5.8% | 20µM*
Cc1ccc(C)c(CNC(=O)c2sc3ncnc(N(C)C4CCCCC4)c3c2C)c1 | / | -4.7%[46 µM] | / | / | /
CC(=O)Nc1cccc(C(=O)/C=C/c2ccco2)c1 | ? | -13.0% | 22.4 | -4.5% | 10µM*
Cc1ccc2[nH]c3c(c2c1)CN(C(=O)CN1CCN(c2ccccn2)CC1)CC3 | -22.4% | -8.2% | -12.7 | 1.2% | 10µM*
CC(=O)N1CCN(C(=O)CSc2nc3c(cnn3-c3ccccc3)c(=O)[nH]2)CC1 | ? | -0.5% | ? | -3.1% | 25.1µM*
Cc1ccc(-n2c(C)cc(C(=O)COC(=O)C3=NNC(=O)CC3)c2C)cc1 | -0.3% | -3.9% | ? | -0.5% | 14.5%
O=C1OCCC1Sc1nnc(-c2ccccc2)o1 (centres undefined) | -7.3% | 12.2% | -14.7 | -5.2% | 7.1%
O=C1CC(N2CCN(c3ccccc3)CC2)C(=O)N1c1ccc2c(c1)OCCO2 (centres undefined) | 0.3% | -3.2% | -0.4 | 1.9% | -13.7%
O=C(NCc1ccccc1Cl)C1CCC(CNS(=O)(=O)c2ccc(Cl)cc2)CC1 (centres undefined) | / | 18.7%[46 µM] | / | / | /
O=C1CC(Sc2nnc(-c3ccccc3O)o2)C(=O)N1c1ccccc1 (centres undefined) | ? | 7.5% | -17.6 | 0.7% | 3.55µM*
C[C@@H](C(=O)NCc1nc2ccccc2[nH]1)[C@@H]1C[C@@]1(C)[C@@H](NC(=O)OCc1ccccc1)c1ccccc1 | -11.2% | / | / | 1.2% | ?
COc1cc(C2C(=O)N(C3CCC(C)CC3)CC(=O)N2CCc2ccc(Cl)cc2)ccc1OC(C)C (centres undefined) | / | -9.7%[46 µM] | / | / | /
COc1cc(/C=N/NC(=S)Nc2cccc(C(=O)O)c2)cc(OC)c1OC | -22.9% | ? | -26.7 | -0.1% | 14.1µM*
O=C1c2ccccc2C(=O)C1(O)O | -6.7% | / | / | / | 1.19µM*
O=C(COc1ccc(Br)cc1)N1CCN(c2ccc([N+](=O)[O-])c(N3CCCCC3)c2)CC1 | / | ? | -7.8 | / | 3.98µM*
CCCCC(c1nnnn1CCOC)N1CCN(CC)CC1 (centres undefined) | -8.1% | -12.4% | -100.0* | -0.2% | 0.9%
O=C(NCC(c1cccnc1)N1CCc2ccccc2C1)C(=O)Nc1ccccc1 (centres undefined) | / | -0.4%[46 µM] | / | / | /
O=c1c(-c2cc(F)cc(F)c2)nc2cncnc2n1Cc1ccc(F)cc1 | -17.5% | / | / | -3.6% | ?
O=S1(=O)[C@H]([C@H]2CC3c4ccccc4C2c2ccccc23)[C@@H](N2CCCCC2)[C@@H]1c1ccccc1 | -12.2% | / | / | -9.0%[7.66 µM] | 7.6%[13.5 µM]
Clc1ccc(NCn2cncn2)nc1 | ? | -0.5% | -5.2 | -4.6% | 18.9µM*
Cc1cc2cc(CNS(=O)(=O)c3ccc4ccccc4c3)ccc2n1C | -15.7% | -14.5% | -101.8* | -2.6% | 14.1µM*
SMILES | HPGD inh | LMNA splice mod | PNC inhibitor | KinaseGlo FLuc | ALDH1A1 block
O=C(O)COc1ccc(/C=N/n2c(COc3ccccc3)nc3ccccc3c2=O)cc1 | / | -7.9% | -115.2* | / | ?
CCN(CC)C(=O)N1CCN(C(=O)N2CCOCC2)CC1 | / | 9.8%[46 µM] | / | 0.4% | 5.0%
COc1ccc2c(c1O)-c1ccccc1CCN(C)C2 | / | / | / | / | -4.7%
Cc1ccc(S(=O)(=O)NCCc2cn3ccsc3n2)c(C)c1 | / | 5.0%[46 µM] | / | / | /
O=C(c1ccco1)[C@@H]1[C@@H]2C(=O)N(c3ccc(Br)cc3)C(=O)[C@@H]2C2c3ccccc3C=CN21 (some centres undefined) | ? | 10.4% | 37.6 | 0.5% | 11.2µM*
C[C@@H](CN(C)C[C@H]1C(=O)O[C@@H]2C[C@@]3(C)CCC[C@]4(CO4)C3CC21)[C@H](O)c1ccccc1 (some centres undefined) | -2.1% | / | / | -2.6% | -8.4%
COc1ccccc1C1CC(=O)Oc2ccc(C(C)(C)C)cc21 (centres undefined) | -6.5% | / | / | 3.5%[39.9 µM] | -1.4%
COc1cc2ccccc2cc1C(=O)N1CCN(c2nc3c(F)cc(F)cc3s2)CC1 | / | -8.2%[46 µM] | / | / | /
O=C(CSc1nnnn1C1CCCCC1)NCCc1ccccc1 | -13.0% | ? | ? | -0.4% | 10µM*
COc1cc(C(=O)OCCNC(=O)c2ccncc2)cc(OC)c1OC | -8.8% | -11.5% | -110.8* | -0.8% | 7.1%
O=C(NCCCCc1ccccc1)C12CN(Cc3ccccc3)CC1C(c1cccc([N+](=O)[O-])c1)=NO2 (centres undefined) | -6.8% | -13.3% | 23.1 | 3.8% | ?
COC(=O)CCc1c(C)nc(N)[nH]c1=O | 1.3% | -0.6% | -111.7* | -3.9% | 3.2%
O=C(CSc1ncn(-c2ccccc2)n1)Nc1nc(-c2ccccc2)cs1 | -3.1% | -2.3% | ? | 2.0% | 2.6%
CC(C)CN(CC(C)C)c1nnc(NC(=O)Cn2c(=O)oc3ccccc32)s1 | -9.6% | -8.5% | 24.0 | -2.5% | 1.41µM*
O=c1cc(-c2ccccc2)oc2c(O)c(O)ccc12 | 3.16µM* | / | / | -4.2% | 3.98µM*
COc1ccc2c(c1)CCc1c(C(=O)N3CCCc4ccccc43)noc1-2 | -22.5% | ? | -18.4 | 2.3% | 4.47µM*
Cc1cccc(Nc2nc3c(s2)CCCC3)c1 | -13.4% | ? | -10.5 | -4.6% | 20µM*
COc1ccc(NC(=O)/C(=C\c2ccc3c(c2)OCO3)NC(C)=O)cc1 | -16.8% | -13.0% | 16.2 | -0.6% | -4.3%
Cc1ccnc(Nc2nc3ccccc3o2)n1 | -13.2% | ? | -2.8 | 12.6µM* | -0.8%
COc1ccccc1-c1ccc(Nc2cccc(C(F)(F)F)c2)nn1 | -5.5% | -9.3% | -15.0 | 13.1% | -0.1%
Cc1ccsc1/C=N/n1c(COc2ccccc2)n[nH]c1=S | 14.1µM* | ? | -16.6 | 3.2% | 20µM*
COCCCn1nnnc1SCC(=O)Nc1ccc2c(c1)OCCO2 | / | ? | / | 2.9% | 12.6µM*
Cc1nnc2n1NC(c1ccc(Cl)cc1)C(C(=O)N1CCC(C)CC1)S2 (centres undefined) | -2.4% | -1.1% | -111.6* | -3.0% | 12.1%
CC(C)c1ccc2c(c1)[C@H]1OCC[C@H]1[C@@H](c1cccs1)N2 | 7.94µM* | ? | -109.0* | -1.4% | 6.1%
NC(=O)c1cc[n+](CC2=C(C(=O)O)N3C(=O)[C@@H](NC(=O)[C@@H](c4ccccc4)S(=O)(=O)[O-])[C@H]3SC2)cc1 | -24.5% | -12.7% | / | -3.2% | -9.8%
CCOC(=O)c1cccc(NC(=O)CSc2nc3ccccc3c(=O)n2CC)c1 | -8.2% | 5.5% | -93.6* | -3.1% | 9.3%
CCCCCCN(C(=O)CCCCCN1C(=O)NC(c2ccc(-c3ccccc3)cc2)C(C(=O)OCc2ccccc2)=C1C)C(C(=O)NCCCC)c1ccc(OCC(=O)O)c(C(=O)O)c1 (centres undefined) | -10.3% | / | / | -2.7% | -13.4%
CCOC(=O)c1ccc(N2C(=O)CC(Sc3nnc(C)s3)C2=O)cc1 (centres undefined) | 28.2µM* | 7.9% | -24.7 | -3.0% | 1µM*
O=C(O[C@@H]1Cc2c(O)cc(O)cc2O[C@@H]1c1cc(O)c(O)c(O)c1)c1cc(O)c(O)c(O)c1 | / | 12.4%[46 µM] | / | / | /

Screening results (PubChem BioAssay)
